This excerpt belongs to a sample that is enriched for hits.
KDM5B inh = blocks human KDM5B histone demethylase activity; Q9UGL1; KDM5B demethylase, FDH-coupled NADH fluorescence (FDH is formaldehyde dehydrogenase); Potency, µM (highest dose often 57.7 µM), usual class: inhibitors; 2.6% of 220,000 active; AID 1347165; active = well fitted inhibition curve with a large enough effect; also: nearly all actives have a fitted effect of over 70% in size
Target sequence (Q9UGL1 whole entry, looked up): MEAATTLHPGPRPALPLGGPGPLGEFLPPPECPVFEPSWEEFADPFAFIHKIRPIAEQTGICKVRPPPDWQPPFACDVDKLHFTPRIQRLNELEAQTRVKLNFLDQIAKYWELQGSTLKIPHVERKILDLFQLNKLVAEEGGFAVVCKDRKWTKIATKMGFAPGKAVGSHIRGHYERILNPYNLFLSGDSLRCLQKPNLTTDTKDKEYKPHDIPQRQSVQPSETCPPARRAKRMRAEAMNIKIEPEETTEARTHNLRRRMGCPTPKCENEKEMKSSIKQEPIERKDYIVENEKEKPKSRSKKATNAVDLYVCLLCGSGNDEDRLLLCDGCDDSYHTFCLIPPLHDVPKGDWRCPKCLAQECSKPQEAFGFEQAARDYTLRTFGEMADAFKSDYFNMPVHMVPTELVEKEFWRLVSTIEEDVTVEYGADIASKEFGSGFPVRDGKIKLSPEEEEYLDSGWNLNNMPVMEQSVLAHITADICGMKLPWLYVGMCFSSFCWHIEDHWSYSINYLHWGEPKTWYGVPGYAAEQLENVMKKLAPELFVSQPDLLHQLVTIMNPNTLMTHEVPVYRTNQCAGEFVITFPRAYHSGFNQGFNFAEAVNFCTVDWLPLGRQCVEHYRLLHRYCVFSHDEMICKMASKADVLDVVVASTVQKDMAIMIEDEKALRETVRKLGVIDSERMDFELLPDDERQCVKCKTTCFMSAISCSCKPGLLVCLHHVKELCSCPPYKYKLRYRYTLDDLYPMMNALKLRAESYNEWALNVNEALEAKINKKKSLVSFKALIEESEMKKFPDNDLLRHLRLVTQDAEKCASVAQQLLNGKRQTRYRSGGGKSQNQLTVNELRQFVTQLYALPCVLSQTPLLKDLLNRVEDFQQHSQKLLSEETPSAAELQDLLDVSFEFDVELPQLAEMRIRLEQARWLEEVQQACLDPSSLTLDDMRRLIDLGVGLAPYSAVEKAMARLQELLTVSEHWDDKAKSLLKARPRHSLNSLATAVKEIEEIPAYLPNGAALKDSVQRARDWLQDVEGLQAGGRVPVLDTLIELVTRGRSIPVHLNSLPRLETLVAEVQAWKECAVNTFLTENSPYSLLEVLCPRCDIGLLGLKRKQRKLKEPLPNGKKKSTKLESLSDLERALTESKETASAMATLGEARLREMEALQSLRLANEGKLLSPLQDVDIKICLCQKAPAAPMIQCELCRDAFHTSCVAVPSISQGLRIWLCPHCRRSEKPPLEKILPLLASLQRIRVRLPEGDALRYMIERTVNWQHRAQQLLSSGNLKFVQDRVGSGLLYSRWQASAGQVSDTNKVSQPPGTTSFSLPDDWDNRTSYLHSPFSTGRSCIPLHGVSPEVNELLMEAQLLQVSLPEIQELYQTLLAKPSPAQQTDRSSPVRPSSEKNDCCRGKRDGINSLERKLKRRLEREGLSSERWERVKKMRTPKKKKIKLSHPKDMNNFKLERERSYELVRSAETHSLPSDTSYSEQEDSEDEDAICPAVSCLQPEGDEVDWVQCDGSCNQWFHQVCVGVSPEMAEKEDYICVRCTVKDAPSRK
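Measured: NADH fluorescence change, 30 min, RT. System: KDM5BΔAP 200 nM final, H3K4me3 peptide, α-KG, Fe(II), ascorbate, NAD⁺ plus FDH, pH 7.5 HEPES. Compounds: titrated, 10 min pre-incubation with enzyme.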
Hits are given with their value; – = inactive.

SMILES	KDM5B inh
CCOc1ccc(C(=O)N2CCC3(CC2)N=C(c2ccc(C)cc2)NO3)cc1	–
CN(Cc1ccsc1)C(=O)c1ccc(-c2ccccc2)cc1	–
O=C(N[C@H]1CCN2C(=O)c3cc(-c4ccc(F)cc4F)ccc3NC(=O)[C@H]12)c1cccs1	–
CCc1ccc2oc(C(=O)NCC(c3ccco3)N(C)C)cc(=O)c2c1 (stereo not given)	–
Cc1ccc(C(CNC(=O)c2oc3ccc(F)cc3c2C)N(C)C)o1 (stereo not given)	–
CCC(CC)C(NC(=O)Cc1ccccc1F)c1cccs1 (stereo not given)	–
O=C(c1c2c(nc3ccccc13)CCCC2)N1CCCC(c2nc(C3CCOCC3)no2)C1 (stereo not given)	–
COc1ccccc1N1CCN([C@H]2[C@@H]3OC[C@@H](O3)[C@@H](NCc3ccc(-c4ccccc4)cc3)[C@@H]2O)CC1	–
Cc1cccc(CC(=O)N2CC(=O)Nc3ccc(Br)cc3C2c2ccccc2)c1 (stereo not given)	–
O=C(CS(=O)(=O)Cc1ccccc1)Nc1ccc(F)cc1	–
COc1ccc(/C=C/c2nc3cc(C)c(C)cc3s2)c(OC)c1OC	–
Cc1nc(-c2ccc(F)cc2)n(Cc2ccccc2F)c(=O)c1CCO	–
Cc1ccc(C(=O)N(C)Cc2ccc(-c3ccccc3)cc2)cc1	–
O=C(COc1cccnc1[N+](=O)[O-])c1c[nH]c2ccccc12	–
Cc1[nH]c2ccccc2c1CN1CCN(c2ccccn2)CC1	–
O=C1Nc2ccc(-c3ccccc3)cc2C(=O)N2CCN(C(=O)NC3CCCCC3)C[C@H]12	–
Cc1ccc(NC(=O)COC(=O)c2ccccc2C)cc1F	–
CSc1ccc(CNC(=O)CCn2ccn3nc4c(c3c2=O)CCCC4)cc1	–
COc1ncccc1-c1ccnc(-c2nnc(C)n2-c2ccccc2)c1	32µM
CCn1ccc(C(=O)N2c3ccccc3CC2c2nc(C(C)C)no2)n1 (stereo not given)	25µM
O=C(O)C(c1c[nH]c2cc(Br)ccc12)N1CCN(Cc2ccc(Cl)cc2Cl)CC1 (stereo not given)	–
Cc1cncc(-c2ccccc2OCCN(C)C)c1	–
CSc1nc2ccc(NC(=O)Cc3cccc(C(F)(F)F)c3)cc2s1	–
Cc1ccc(CC(=O)N2CCN(C(=O)C3CCCO3)CC2)cc1 (stereo not given)	–
CN(C)C[C@@H]1CN(c2ccncn2)C[C@H]1NC(=O)Cc1c(F)cccc1Cl	–
SMILES	KDM5B inh
CCOc1ccccc1C(=O)N1CCN(CCc2ccccn2)CC1	–
Fc1ccc(CSc2ncc(-c3ccccc3)nn2)cc1	–
c1ccc(CN2CCc3c(sc4ncnc(N5CCOCC5)c34)C2)cc1	–
COc1ccc(C)cc1-n1nnnc1SCc1nc(CC(C)C)no1	–
Cn1cc(CNc2ccc(-c3nc(CCCc4ccccc4)no3)cn2)cn1	32µM
Cc1ccc(-n2ncnc2-c2cc3c(n(-c4ccccc4)c2=O)CC(C)(C)CC3=O)c(C)c1	–
CC(C)c1ccc(/C=C(/C#N)C(=O)Nc2ccc(N3CCOCC3)cc2)cc1	–
CC(C)C(C)(C#N)NC(=O)CNc1cccc(-c2nnnn2C)c1 (stereo not given)	–
Cc1ccsc1C(=O)NCc1nnc2ccc(-c3ccc(Cl)cc3)nn12	31.6µM
NC(=O)C1CCCN(CCNc2cc(-c3ccccc3)nc3ccnn23)C1 (stereo not given)	32µM
O=C1Nc2ccc(-c3ccco3)cc2C(=O)N2CCN(C(=O)NC3CCCCC3)C[C@H]12	28.2µM
O=C1Nc2ccc(Br)cc2C(=O)N2CCN(C(=O)c3ccccc3)C[C@H]12	–
CCc1cc(C(c2ccc(F)cc2)N2CCN(CC)CC2)c(NC(=O)c2ccco2)s1 (stereo not given)	–
O=C(Cn1ccn2nc3c(c2c1=O)CCCC3)NCc1ccccc1	25.1µM
O=C1NC2(CCN(S(=O)(=O)c3ccccc3)CC2)N=C1c1cccs1	–
CC(=O)Nc1cccc(-c2nc(-c3ccccc3)no2)c1	–
O=C1c2c(nc(COc3cccc(C(F)(F)F)c3)n2Cc2ccccc2)NCCN1CC1CC1	–
O=C1Nc2ccc(/C=C/c3ccccc3)cc2C(=O)N2CC[C@H](NS(=O)(=O)c3cccs3)[C@@H]12	32µM
CCc1ccc(-c2nn(Cc3ccccc3)cc2C(=O)N2CCN(CCO)CC2)cc1	–
O=C(c1ccc(Cl)cc1)N1CC2(CCN(CC3CC3)C2)OCc2ccccc21 (stereo not given)	–
C[S+](=O)([O-])c1ccc(-c2nc(C(=O)N3CCOCC3)n3ccccc23)cc1	–
Cc1cccc(CN2CCC3(CC2)COCCN3C(=O)OCc2ccccc2)c1	–
COc1ccc(C(=O)N2CCc3ccc(C(=O)O)cc32)cc1	–
CC(C)NC(=O)C1CCCN1c1nc2ncccc2o1 (stereo not given)	–
Cc1ccc(S(=O)(=O)N2CCN(c3ncnc4c3nnn4-c3ccccc3)CC2)c(C)c1	–
